From PubChem BioAssay AID1456 (Vanderbilt High Throughput Screening Facility, 2008)
Among all 190,000 compounds or so, about 4,100 (2.2%) were called active. The entries come from a sample that favours actives as a whole. Unmarked numbers belong to inactive results.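 How the source made its calls: active means thallium flux slope and its plate-corrected score both differing from the plate sample mean at a set confidence after two filtering rounds, in either direction; inactive means the rest.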

What follows are compounds tested against Solute carrier family 12 member 5 (Homo sapiens) (UniProt Q9H2X9) (assay: modulation of human KCC2 ion transport – cell-based, HEK293 KCC2, FluoZin-2 fluorescence, MLSMR, primary screen (AID 1456;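 further: slope of fluorescence scaled to starting intensity during 10 to 20 s after thallium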)). Details: KCC2 cells, thallium flux FluoZin-2 fluorescence; at 10 µM.
Solute carrier family 12 member 5 (Homo sapiens), sequence (Q9H2X9 whole entry, looked up): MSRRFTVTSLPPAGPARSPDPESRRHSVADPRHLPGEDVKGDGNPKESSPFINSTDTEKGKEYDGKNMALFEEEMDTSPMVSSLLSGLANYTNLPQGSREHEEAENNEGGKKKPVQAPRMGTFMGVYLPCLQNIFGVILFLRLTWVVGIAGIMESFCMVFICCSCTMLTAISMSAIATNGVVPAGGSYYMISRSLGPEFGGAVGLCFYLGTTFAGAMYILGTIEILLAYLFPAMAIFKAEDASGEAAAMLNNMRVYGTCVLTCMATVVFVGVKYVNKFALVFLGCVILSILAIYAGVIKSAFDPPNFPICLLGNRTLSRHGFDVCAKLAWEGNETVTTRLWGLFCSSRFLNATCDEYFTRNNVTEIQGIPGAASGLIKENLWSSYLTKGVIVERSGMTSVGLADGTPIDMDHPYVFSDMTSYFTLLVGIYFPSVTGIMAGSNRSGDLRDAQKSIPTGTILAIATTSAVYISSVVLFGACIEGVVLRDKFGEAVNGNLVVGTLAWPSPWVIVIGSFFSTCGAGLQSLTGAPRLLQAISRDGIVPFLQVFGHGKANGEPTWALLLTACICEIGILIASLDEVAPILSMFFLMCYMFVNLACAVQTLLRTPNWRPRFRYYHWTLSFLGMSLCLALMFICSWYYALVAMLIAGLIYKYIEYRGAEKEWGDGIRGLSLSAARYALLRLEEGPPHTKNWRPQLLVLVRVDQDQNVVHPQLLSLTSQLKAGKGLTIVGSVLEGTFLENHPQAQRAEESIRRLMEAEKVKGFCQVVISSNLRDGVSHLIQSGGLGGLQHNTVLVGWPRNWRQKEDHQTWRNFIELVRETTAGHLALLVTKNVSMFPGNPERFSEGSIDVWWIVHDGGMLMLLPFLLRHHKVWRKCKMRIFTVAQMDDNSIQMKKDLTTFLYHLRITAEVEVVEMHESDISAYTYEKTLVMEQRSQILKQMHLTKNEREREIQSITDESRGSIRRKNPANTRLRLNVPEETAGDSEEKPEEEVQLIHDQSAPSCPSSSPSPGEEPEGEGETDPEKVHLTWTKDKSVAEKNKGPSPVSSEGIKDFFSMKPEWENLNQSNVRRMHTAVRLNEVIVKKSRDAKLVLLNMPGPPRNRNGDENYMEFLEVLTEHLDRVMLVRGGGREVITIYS
`CCOC(=O)N/N=C1\CC(C)S(=O)(=O)c2ccc(Cl)cc21` (configuration not stated) gave a B-score of Tl+ flux slope (higher = more flux/activation; lower = inhibition) of -0.00493.
Compound `O=S(=O)(Nc1ccc(OC(F)(F)F)cc1)c1cccc2nonc12` has a B-score of Tl+ flux slope (higher = more flux/activation; lower = inhibition) of -0.299.
`Cc1csc(NC(=S)Nc2cccc(Cl)c2)n1` was tested, and the B-score of Tl+ flux slope (higher = more flux/activation; lower = inhibition) was 63.6 (active).
`CCc1cc(-c2n[nH]c(=S)n2CC(C)C)cs1` was tested, and the B-score of Tl+ flux slope (higher = more flux/activation; lower = inhibition) was 8.35 (active).
Compound `Nc1nc(NCC2CCCO2)nc(Nc2ccccc2F)c1[N+](=O)[O-]` (configuration not stated) has a B-score of Tl+ flux slope (higher = more flux/activation; lower = inhibition) of 0.249.
`Cn1cnc([N+](=O)[O-])c1Sc1n[nH]c(N)n1` showed a B-score of Tl+ flux slope (higher = more flux/activation; lower = inhibition) of 0.197.
In the case of `N=c1c2c3c(sc2ncn1N)CCCC3`, the B-score of Tl+ flux slope (higher = more flux/activation; lower = inhibition) is reported as 1.3.
`Cn1nccc1NS(=O)(=O)c1ccc(F)cc1` showed a B-score of Tl+ flux slope (higher = more flux/activation; lower = inhibition) of 0.158.
For `CCC(C)NC(=O)C1c2ccccc2Oc2ccccc21` (configuration not stated), the B-score of Tl+ flux slope (higher = more flux/activation; lower = inhibition) was 0.329.
`CCOc1cc2[nH]c(=O)n(CCC(=O)NCc3ccc(OC)cc3)c(=O)c2cc1OCC` showed a B-score of Tl+ flux slope (higher = more flux/activation; lower = inhibition) of 0.0101.
`Cc1ccccc1NC(=O)c1ccccc1` gave a B-score of Tl+ flux slope (higher = more flux/activation; lower = inhibition) of 0.272.
`C=CCNC(=S)NNC(=O)c1ccc(Br)o1` was tested, and the B-score of Tl+ flux slope (higher = more flux/activation; lower = inhibition) was 0.645.
`O=C(CSc1nnc(-c2c[nH]c3ccccc23)o1)c1ccccc1` showed a B-score of Tl+ flux slope (higher = more flux/activation; lower = inhibition) of 0.154.
For `CCOC(=O)C1Sc2[nH]c(=O)sc2C(c2ccc(Cl)cc2)C1C(=O)OCC` (configuration not stated), the B-score of Tl+ flux slope (higher = more flux/activation; lower = inhibition) was -3.93 (active).
Compound `O=C(NNC(=O)c1csc(-c2cccnc2)n1)Nc1ccc(Cl)cc1` has a B-score of Tl+ flux slope (higher = more flux/activation; lower = inhibition) of -0.334.
In the case of `CC(CC(=O)N1CCN(c2ccccc2)CC1)c1ccccc1` (configuration not stated), the B-score of Tl+ flux slope (higher = more flux/activation; lower = inhibition) is reported as -0.358.
`C/C=C(\C)C(=O)N1CC2(CC(c3cccc(NC(=O)CCCCC)c3)=NO2)C[C@@H]1C(N)=O` (some centres not stated) showed a B-score of Tl+ flux slope (higher = more flux/activation; lower = inhibition) of -0.00449.
Compound `O=C(NC1CCN(Cc2ccccc2)CC1)c1c(F)cccc1F` has a B-score of Tl+ flux slope (higher = more flux/activation; lower = inhibition) of -1.12.
In the case of `Cc1cccc(OCCC(=O)Nc2cc(S(=O)(=O)N3CCCCC3)ccc2N2CCOCC2)c1`, the B-score of Tl+ flux slope (higher = more flux/activation; lower = inhibition) is reported as 0.115.
In the case of `O=C(Nc1ccc(C(=O)O)cc1)/C(=C/c1ccc([N+](=O)[O-])cc1)NC(=O)c1ccccc1`, the B-score of Tl+ flux slope (higher = more flux/activation; lower = inhibition) is reported as -0.11.
With `CC1CC(C)(C)n2c(O)c(N=NC(N)=S)c3cccc1c32` (configuration not stated) the B-score of Tl+ flux slope (higher = more flux/activation; lower = inhibition) was 24.8 (active).
For `O=c1c(-c2ccc(Cl)cc2)[n+]([O-])c2ccccc2n1OCc1nc2ccccc2[nH]1`, the B-score of Tl+ flux slope (higher = more flux/activation; lower = inhibition) was 2.99.
In the case of `CC(C)CCN1NC2(CCC(C)CC2)NC1=S` (configuration not stated), the B-score of Tl+ flux slope (higher = more flux/activation; lower = inhibition) is reported as 1.32.
For `Cc1nc(SCc2ccc(F)cc2)c([N+](=O)[O-])[nH]1`, the B-score of Tl+ flux slope (higher = more flux/activation; lower = inhibition) was -4.77 (active).
Compound `O=C(CC1SC(=Nc2ccccc2F)N(CCN2CCOCC2)C1=O)Nc1ccc(F)cc1F` (configuration not stated) has a B-score of Tl+ flux slope (higher = more flux/activation; lower = inhibition) of 0.206.
With `CCn1c(SCc2ccccc2)nc2c(c1=O)SCC2` the B-score of Tl+ flux slope (higher = more flux/activation; lower = inhibition) was -2.99 (active).
With `O=C(CCl)N(Cc1cccc([N+](=O)[O-])c1)c1cccc(Cl)c1` the B-score of Tl+ flux slope (higher = more flux/activation; lower = inhibition) was -0.452.
